SARS PLpro yeast: blocks SARS-CoV papain-like protease in a yeast assay; 330,000 tested, 0.19% active; S. cerevisiae expressing SARS-CoV PLpro, growth rescue; Potency, µM (doses to about 32.9 µM), without a hit: top-dose activity, positive = growth rescue, hits mostly activators; AID 485353; calls by dose curve; also: potency is read from the fitted curve at half-maximal effect; 0% is about no effect; nearly all actives have a fitted effect of over 55% in size
AmpC no deterg: AmpC beta-lactamase inhibition without detergent. P00811. AmpC nitrocefin hydrolysis, absorbance 480 nm, 0.0001% Triton. Potency, µM (doses to about 57.1 µM), inactives show at the highest dose activity change, negative = inhibition, most hits filed as inhibitors. 330,000 tested, 0.52% active. AID 485341;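 also: potency is read from the fitted curve at half-maximal effect; plate controls were no compound for no effect and no enzyme for full effect; nearly all actives have a fitted effect of over 20% in size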
Target sequence (P00811 whole entry, looked up): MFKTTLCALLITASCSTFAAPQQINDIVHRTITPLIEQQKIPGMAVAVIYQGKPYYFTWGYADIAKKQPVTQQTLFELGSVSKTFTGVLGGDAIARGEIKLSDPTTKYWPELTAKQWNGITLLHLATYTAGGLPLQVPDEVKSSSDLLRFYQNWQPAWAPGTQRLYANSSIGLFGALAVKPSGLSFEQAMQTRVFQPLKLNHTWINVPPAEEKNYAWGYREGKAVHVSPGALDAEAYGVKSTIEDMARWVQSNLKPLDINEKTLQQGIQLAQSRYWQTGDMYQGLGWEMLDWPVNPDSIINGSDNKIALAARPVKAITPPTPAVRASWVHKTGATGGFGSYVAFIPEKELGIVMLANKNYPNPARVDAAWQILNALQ
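20 mM phosphate pH 7.0 + 0.01% (detergent screen) or 0.0001% Triton X-100; 5.3 nM AmpC reagent; cpd preinc 15 min RT; nitrocefin (800 uM stock) to start; A480 q20 s × 4 min; Activity was normalised to no-enzyme and no-compound control wells.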
CHX counter: counter-screen hit for Shiga toxin inhibitors, cycloheximide; cell reporter, cycloheximide protein synthesis inhibition counterscreen; max response, %; 300,000 tested, 12% active; AID 2314; in the data active = max response mostly above about 13%, no sharp cut-off; inactive = mostly below about 14%; also: read at 38.3 µM for the half of the compounds with a filed dose; 0% is about no effect
Shiga inhibitor: inhibitors of Shiga toxin in Vero cells; Vero cells, Shiga toxin protein synthesis inhibition reporter; 290,000 tested, 9.2% active; inhibition, % at 38.7 µM; in the data active = inhibition mostly above about 28%, no sharp cut-off; inactive = mostly below about 43%; also: 0% is about no effect
AmpC detergent: blocks E. coli AmpC beta-lactamase in detergent assay | P00811 | AmpC hydrolysis of nitrocefin, absorbance 480 nm, 0.01% Triton | Potency, µM (top dose mostly 114 µM), inactives show at the highest dose activity change, negative = inhibition, usual class: inhibitors | 370,000 tested, 0.041% active | AID 485294;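 also: potency is read from the fitted curve at half-maximal effect; 0% = no-compound wells and -100% = no-enzyme wells; nearly all actives have a fitted effect of over 25% in size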
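20 mM phosphate pH 7.0 + 0.01% (detergent screen) or 0.0001% Triton X-100; 5.3 nM AmpC reagent; cpd preinc 15 min RT; nitrocefin (800 uM stock) to start; A480 q20 s × 4 min; Activity was normalised to no-enzyme and no-compound control wells.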
AMA1 RON2 block: inhibitors of Plasmodium falciparum AMA1-RON2 interaction. AlphaScreen AMA1-biotinylated RON2 peptide binding. Potency, µM (top dose mostly 58.2 µM), for the others: top-dose activity change, negative = inhibition, hits mostly inhibitors. 360,000 tested, 0.2% active;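 also: potency is read from the fitted curve at half-maximal effect; 0% = vehicle wells and -100% = peptide control; nearly all actives have a fitted effect of over 45% in size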
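AMA1 (3D7) with his tag at 25 nM final met compounds first, then biotinylated RON2 peptide at 25 nM; detection used donor plus acceptor beads, 10 µg/mL apiece, read by AlphaScreen after 30 min at room temperature.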
The depositor's hits bear a star; ? = inconclusive; / = no result given; + = active, no number; [ ] = another dose, or the depositor's remark. Many of the other results were omitted from the sample, so hits are more common in it than they were. Unless noted, calls follow the shape of the dose curve; as a rule, active = well fitted curve in the direction sought with a large enough effect; inconclusive = small, poorly fitted or top-dose-only effect, or another doubt; inactive = no such curve, though single readings can be large; an effect the other way counts as inactive or inconclusive.

SMILES	SARS PLpro yeast	AmpC no deterg	CHX counter	Shiga inhibitor	AmpC detergent	AMA1 RON2 block
Cc1ccsc1CN(C(=O)COc1cccc(C)c1C)C1CCS(=O)(=O)C1 (stereo not given)	/	/	/	/	3%	/
O=C(NCC1CCCO1)c1cc2ccccc2oc1=O (stereo not given)	1%	-7%	37*	96*	-9%	5%
Cc1cc(C(=O)N/N=C/c2ccc3c(c2)OCO3)c(C)n1-c1ccc(F)cc1	-2%	-44%	27*	62*	3%	1%
S=C(NCc1ccncc1)Nc1ccc(Cl)c(Cl)c1	-17%	-52%	-4	-10	?	-10%
C=C(C)COc1ccc2c(C)c(CC(=O)OC)c(=O)oc2c1C	-37%	253%	47*	+	-3%	17%
Cc1cc(C(=O)OCC(=O)N2CCN(C(=O)c3ccco3)CC2)c(C)n1-c1ccc(F)cc1	4%	130%	1	3	-9%	0%
Cc1cccc(Nc2nn3c(=O)c4cc5c(cc4nc3s2)OCO5)c1	/	/	/	/	1%	/
Clc1cccc(-c2cc3nc4c(c(N5CCN(c6cnccn6)CC5)n3n2)CCCC4)c1	-1%	-17%	38*	37*	-10%	-1%
Cc1nn2c(N3CCN(C)CC3)cc(C(C)(C)C)nc2c1-c1ccccc1	0%	147%	7	-6	4%	-10%
CC(=O)c1sc(N/N=C2\CC3CC2C(C)C3(C)C)nc1C (stereo not given)	2%	-20%	34*	48*	0%	19%
CN1CCCC(C(=O)c2ccc(-c3ccccc3)cc2)C1 (stereo not given)	6%	37%	23*	34*	?	-4%
CCCN1CCc2c(sc(NC(=S)NC(=O)c3ccccc3)c2C#N)C1	1%	-7%	38*	43*	3%	53%
CCOC(=O)c1sc(NCC2CCCO2)nc1C (stereo not given)	-3%	-12%	+	10	?	1%
Cc1ccc(CN(C(=O)COc2ccc([N+](=O)[O-])cc2)c2ccccn2)cc1	/	/	/	/	13%	/
N#Cc1ccccc1S(=O)(=O)N1CCN(Cc2cc3c(cc2Br)OCCO3)CC1	/	/	/	/	/	-6%
COc1ccc(CNC(=O)CSCc2cccc(Cl)c2)cc1	-4%	-15%	-3	5	-5%	-2%
Cc1cccc(NC(=O)c2ccc(NCC3CCCO3)c([N+](=O)[O-])c2)c1 (stereo not given)	18%	-53%	19*	2	?	1%
COCCNC(=O)C1CCN(Cc2cccc(OCc3ccccc3)c2)CC1	3%	-1%	-3	/	?	4%
O=C(CCCC(=O)c1ccccc1)NCCc1ccccc1	-3%	1%	8	2	-4%	9%
C=CCN(CC=C)C(=O)C1CCN(Cc2ccc(OCc3ccccc3)cc2)CC1	9%	122%	18*	/	-4%	?
CC(C)CCN1CC(O)=C(c2nc3ccccc3[nH]2)C1=N	-1%	-15%	17*	35	-6%	42%
N#C/C(=C/c1cccs1)c1ccccn1	-7%	-4%	35*	73*	1%	-5%
COc1ccc(-c2onc(C)c2C)cc1S(=O)(=O)NC1CCC(C)CC1 (stereo not given)	/	/	/	/	1%	/
COC(=O)[C@H](Cc1ccccc1)NCCCn1cnc(C(=O)Nc2ccc(C)c(C)c2)n1	/	/	/	/	/	0%
CCCCOc1ccc(/C=N/NC(=O)c2csc(C)c2C)cc1	-5%	-18%	9	24	?	-2%
SMILES	SARS PLpro yeast	AmpC no deterg	CHX counter	Shiga inhibitor	AmpC detergent	AMA1 RON2 block
O=C(O)c1ccccc1SCc1cn2ccccc2n1	-6%	-21%	4	7	-1%	-20%
CCOc1cc(-c2cc(N)n[nH]2)cc(OCC)c1OCC	15%	16%	-3	0	2%	-6%
S=C(NN=C(C1CC1)C1CC1)Nc1ccccc1	-4%	-7%	34*	43*	?	17%
COC(=O)c1cccc(NC(=O)Nc2ccc(Cl)cc2Cl)c1	-1%	-47%	12	33	13%	-7%
COC(=O)c1sc2nc3c(cc2c1N)CCCC3	-4%	-30%	39*	99*	-1%	2%
O=C(Nc1cccc(Cl)c1)c1cc(-c2ccccc2)on1	/	/	/	/	2%	/
O=C(CCN1CCN(c2ccccc2)CC1)NNC(=O)c1cccc2ccccc12	4%	3%	5	-1	6%	43%
O=C1c2c(-c3ccc(Br)cc3)noc2CCN1Cc1cn(C2CCCC2)nn1	/	/	/	/	/	-5%
O=C(OCC1CC(c2ccccc2)=NO1)c1ccco1 (stereo not given)	-6%	-16%	54*	93*	-1%	10%
O=C(Nc1ccc(N2CCCC2)c(S(=O)(=O)Nc2cccc(C(F)(F)F)c2)c1)c1cccs1	2%	-38%	-1	-10	-12%	2%[2.32 µM]
CCC(=O)Nc1c(C(=O)Nc2ccc3c(c2)OCCO3)oc2ccccc12	0%	56%	41	88*	-7%	8%
O=C(N/N=C/c1cccc(OC(=O)c2ccccc2Cl)c1)c1cccnc1	-8%	-1%	25*	49*	-21%	-8%
Cc1ccc(C2(C)NC(=O)N(CC(=O)NCc3ccccc3Cl)C2=O)cc1 (stereo not given)	-1%	3%	12*	2	-1%	-9%
O=C(Nc1ccccc1)OCCCc1ccccc1	-1%	-24%	50*	133*	?	9%
COc1ccc(/C=N/NC(=O)c2cccc(C(=O)N/N=C/c3ccc(OC)c(OC)c3)n2)cc1OC	-1%	3%	-3	-5	4%	70%
COCC(=O)n1nc(-c2ccccc2)nc1NCc1ccc(N(C)C)cc1	-1%	-6%	38*	65*	3%	22µM*
O=c1c2cc(Br)ccc2[nH]c(=S)n1Cc1ccccn1	18%	-48%	24*	11	-5%	31%
CCCCCNC(=O)CCCCCn1c(=O)[nH]c2ccsc2c1=O	/	/	/	/	1%	/
COc1ccc(-n2nc3ccc(N)cc3n2)cc1	/	/	/	/	/	22%
N#Cc1nc(COc2cccc(Cl)c2)oc1NCc1ccncc1	0%	44%	18*	54	1%	-18%
COc1ccc(C(=O)NCc2csc(C(C)C)n2)cc1OC1CCN(C(C)=O)CC1	-3%	39%	-1	-6	3%	1%
O=C(COc1ccc2ccccc2c1)NC1CC1	4%	-8%	43*	70*	2%	-16%
COc1ccc2[nH]c(C(=O)Nc3cccc(C)n3)cc2c1	0%	-41%	29*	47*	5%	-3%
O=C(CNS(=O)(=O)c1cccc(Cl)c1)Nc1ccc(-c2nc3ccccc3s2)cc1	1%	-30%	34*	43*	?	-15%
O=C(OCC1CC(c2ccccc2Cl)=NO1)c1ccc(Br)cc1 (stereo not given)	-25%	-9%	20*	40	-1%	19%
